According to PubChem BioAssay (NCATS):
“And” between values parts separate entries of the source, which are not always exact repeats. Identical values can stand only once. Results filed as inconclusive are left out. A call without a number means that no potency is given here. The source made the active and inactive calls. Unless noted, the call rests on the fitted dose curve; in most records, active means well fitted curve in the direction sought with a large enough effect; inconclusive means small, poorly fitted or top-dose-only effect, or another doubt; inactive means no such curve, though single readings can be large; an effect the other way counts as inactive or inconclusive. Numbered stars: 1 amine (or outer) side, 2 acyl side, 3 side chain; on linkers, the order of the positions; unused ones are H or OH. Bridge positions count the residues as written; N and C are the ends. Square brackets hold non-standard residues; d marks the D form. Peptide text beside a SMILES is read from it. I, II: the chains in the order shown. Actinocin(9to1) = Cc1c2oc3c(C)ccc(C(=O)[*:1])c3nc-2c(C(=O)[*:2])c(N)c1=O; NMeV = CN[C@H](C(=O)O)C(C)C; Sar = CNCC(=O)O

Assays:
[1] = target: Protein phosphatase 1D (Homo sapiens) (UniProt O15297); test: RapidFire Mass Spectrometry qHTS Assay for Modulators of WT P53-Induced Phosphatase 1 (WIP1) (AID 1347424);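 further: amount of dephosphorylated VEPPL-S-QETFS peptide product formed by WIP1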; further: potency means the concentration at half of the fitted maximal effect
Protein phosphatase 1D (Homo sapiens), sequence (O15297 whole entry, looked up): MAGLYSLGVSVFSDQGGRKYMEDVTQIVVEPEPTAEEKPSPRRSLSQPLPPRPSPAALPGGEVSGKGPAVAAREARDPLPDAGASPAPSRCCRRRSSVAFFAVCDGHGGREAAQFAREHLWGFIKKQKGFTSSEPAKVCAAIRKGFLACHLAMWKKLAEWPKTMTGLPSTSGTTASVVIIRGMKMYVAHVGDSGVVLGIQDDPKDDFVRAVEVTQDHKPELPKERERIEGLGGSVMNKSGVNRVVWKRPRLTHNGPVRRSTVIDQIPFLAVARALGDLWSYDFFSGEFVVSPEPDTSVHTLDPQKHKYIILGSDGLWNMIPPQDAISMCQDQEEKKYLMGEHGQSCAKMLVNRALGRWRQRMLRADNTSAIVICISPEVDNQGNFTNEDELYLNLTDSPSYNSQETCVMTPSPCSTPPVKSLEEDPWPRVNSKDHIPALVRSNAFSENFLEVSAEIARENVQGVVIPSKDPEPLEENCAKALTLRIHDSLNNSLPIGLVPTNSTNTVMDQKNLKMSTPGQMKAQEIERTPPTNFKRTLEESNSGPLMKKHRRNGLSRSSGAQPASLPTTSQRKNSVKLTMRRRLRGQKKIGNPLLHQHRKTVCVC
Procedure, shortened: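 WIP1 (10 nM final) was preincubated 1 h at room temperature with compounds in Tris-HCl pH 7.5, 30 mM MgCl2, TCEP, EGTA, BSA; 2 uM VEPPL-pS-QETFS phosphopeptide was added for 5 min, quenched with formic acid, and dephosphorylated product quantified by RapidFire MS.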

[2] = Primary qHTS for inhibitors of La Crosse Virus (LACV) - induced cell death in SH-SY5Y cells (AID 1508616);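 further: top concentration of the series differs between compounds; higher means more rescue of cells from virus-induced death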
Procedure, shortened: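 SH-SY5Y cells (6000/well) plated 24 h, then given compounds by pin transfer and LACV at 0.01 MOI for 6 days at 37C. Viability measured by ATPLite luminescence, normalized to infected DMSO and uninfected DMSO.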

[3] = target: Calcium and integrin-binding protein 1 (Homo sapiens) (UniProt Q99828); test: Primary qHTS for Identification of Calcium Integrin Binding Protein 1 (CIB1) Competitor (AID 1508620);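 further: GST tagged CIB1 binding a fluorescein labelled alphaIIb integrin peptide tracer; top concentration of the series differs between compounds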
Calcium and integrin-binding protein 1 (Homo sapiens), sequence (Q99828 whole entry, looked up): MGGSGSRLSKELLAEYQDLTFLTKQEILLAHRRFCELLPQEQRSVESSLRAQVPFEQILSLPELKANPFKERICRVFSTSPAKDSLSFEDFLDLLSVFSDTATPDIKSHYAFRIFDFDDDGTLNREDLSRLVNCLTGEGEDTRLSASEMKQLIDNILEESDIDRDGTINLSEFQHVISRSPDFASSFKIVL
Procedure, shortened: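 Fluorescence polarization competition: CIB1-GST (1 uM final) preincubated with compound 15 min at room temperature, then FITC-labeled alphaIIb peptide (100 nM final) added for another 15 min. Polarization read at Ex 480/Em 540.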

[4] = A High-Content qHTS Against Drug Library for the Identification of Small Molecules that Inhibit DYT1 Early Onset Primary Dystonia-Associated Cell Pathology (AID 1645839; calls by dose curve; further: series mostly up to about 46 µM)
Procedure, shortened: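 Readout: %pathology, the punctate EGFP-TorsinA distribution from imaging, as the primary channel and cell count as the toxicity counterscreen. HEK293 Flp-In cells expressing delE TorsinA were induced with tetracycline and treated with compound for 48 h.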

[5] = target: Cytochrome P450 2D6 (Homo sapiens) (UniProt P10635); test: Cytochrome P450 family 2 subfamily D member 6 (CYP2D6) small molecule antagonists: luciferase biochemical (cell-free) qHTS assay (AID 1645840; active means well fitted curve in the direction sought with a large enough effect in the repeat runs; an effect the other way counts as inactive or inconclusive; further: nearly all actives have a fitted effect of over 55% in size; further: potency means the concentration at half of the fitted maximal effect)
Cytochrome P450 2D6 (Homo sapiens), sequence (P10635 whole entry, looked up): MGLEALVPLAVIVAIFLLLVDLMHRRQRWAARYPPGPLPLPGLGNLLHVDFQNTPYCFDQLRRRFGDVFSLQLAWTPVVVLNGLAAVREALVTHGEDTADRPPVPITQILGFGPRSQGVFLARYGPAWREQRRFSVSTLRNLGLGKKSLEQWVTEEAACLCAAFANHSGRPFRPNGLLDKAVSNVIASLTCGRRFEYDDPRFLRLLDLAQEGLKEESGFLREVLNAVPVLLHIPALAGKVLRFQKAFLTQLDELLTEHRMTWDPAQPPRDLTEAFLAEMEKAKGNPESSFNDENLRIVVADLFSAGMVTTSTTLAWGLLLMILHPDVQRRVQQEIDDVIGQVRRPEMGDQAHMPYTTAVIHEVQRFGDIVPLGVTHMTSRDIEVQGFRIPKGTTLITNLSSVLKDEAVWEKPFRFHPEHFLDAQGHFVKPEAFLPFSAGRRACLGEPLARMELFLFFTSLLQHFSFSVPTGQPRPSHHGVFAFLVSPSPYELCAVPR
Procedure, shortened: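 P450-Glo luminescent screen: recombinant CYP2D6 enzyme–proluciferin substrate mix preincubated with compound 10 min at room temperature, then NADPH regeneration added for 1 h at room temperature. Detection reagent added for 20 min; luciferin light read as relative luminescence units.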

[6] = target: Cytochrome P450 2C9 (Homo sapiens) (UniProt P11712); test: Cytochrome P450 family 2 subfamily C member 9 (CYP2C9) small molecule antagonists: luciferase biochemical (cell-free) qHTS assay (AID 1645842; active means well fitted curve in the direction sought with a large enough effect in the repeat runs; an effect the other way counts as inactive or inconclusive; further: nearly all actives have a fitted effect of over 55% in size; further: potency means the concentration at half of the fitted maximal effect)
Cytochrome P450 2C9 (Homo sapiens), sequence (P11712 whole entry, looked up): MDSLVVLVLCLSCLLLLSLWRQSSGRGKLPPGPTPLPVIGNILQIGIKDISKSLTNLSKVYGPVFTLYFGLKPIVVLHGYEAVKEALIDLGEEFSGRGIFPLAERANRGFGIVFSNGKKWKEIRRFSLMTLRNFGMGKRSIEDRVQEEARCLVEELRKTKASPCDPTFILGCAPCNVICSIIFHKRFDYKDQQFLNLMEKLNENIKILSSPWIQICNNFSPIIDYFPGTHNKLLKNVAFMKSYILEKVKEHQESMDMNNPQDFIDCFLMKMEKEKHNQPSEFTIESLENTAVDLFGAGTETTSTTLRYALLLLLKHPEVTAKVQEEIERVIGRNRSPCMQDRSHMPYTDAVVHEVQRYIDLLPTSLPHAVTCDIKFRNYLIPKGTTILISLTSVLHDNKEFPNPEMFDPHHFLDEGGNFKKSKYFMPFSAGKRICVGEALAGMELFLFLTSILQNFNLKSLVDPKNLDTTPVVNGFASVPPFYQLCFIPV
Procedure, shortened: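 Luminescence, after 20 min with luciferin detection reagent, reflected CYP2C9 turnover during a 1 h NADPH-driven reaction at 37C. Enzyme-substrate mix contained 0.4% bovine serum albumin and was preincubated with compound 10 min at room temperature.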

[7] = Primary qHTS for small molecule stabilizers of the endoplasmic reticulum resident proteome: Secreted ER Calcium Modulated Protein (SERCaMP) assay (AID 1508630)
Procedure, shortened: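 GLuc-SERCaMP-expressing SH-SY5Y cells, pretreated 16 h with compound, are challenged with thapsigargin to empty ER calcium stores; after 4 h, coelenterazine is added directly to the medium and luminescence is imaged.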

[8] = Primary qHTS for inhibitors of nuclear receptor binding SET domain protein 2 (NSD2) in an isogenic RCH-ACV NSD2 p.E1099K mutant (9B) (AID 1645876); further: nearly all actives have a fitted effect of over 70% in size; further: potency means the concentration at half of the fitted maximal effect
[9] = Primary qHTS for inhibitors of nuclear receptor binding SET domain protein 2 (NSD2) in an RCH-ACV wild type WT cells (2C) (AID 1645877); further: nearly all actives have a fitted effect of over 70% in size; further: potency means the concentration at half of the fitted maximal effect
[10] = target: Cytochrome P450 3A4 (Homo sapiens) (UniProt P08684); test: Cytochrome P450 family 3 subfamily A member 4 (CYP3A4) small molecule antagonists: luciferase qHTS assay (AID 1645841; active means well fitted curve in the direction sought with a large enough effect in the repeat runs; an effect the other way counts as inactive or inconclusive; further: nearly all actives have a fitted effect of over 45% in size)
Cytochrome P450 3A4 (Homo sapiens), sequence (P08684 whole entry, looked up): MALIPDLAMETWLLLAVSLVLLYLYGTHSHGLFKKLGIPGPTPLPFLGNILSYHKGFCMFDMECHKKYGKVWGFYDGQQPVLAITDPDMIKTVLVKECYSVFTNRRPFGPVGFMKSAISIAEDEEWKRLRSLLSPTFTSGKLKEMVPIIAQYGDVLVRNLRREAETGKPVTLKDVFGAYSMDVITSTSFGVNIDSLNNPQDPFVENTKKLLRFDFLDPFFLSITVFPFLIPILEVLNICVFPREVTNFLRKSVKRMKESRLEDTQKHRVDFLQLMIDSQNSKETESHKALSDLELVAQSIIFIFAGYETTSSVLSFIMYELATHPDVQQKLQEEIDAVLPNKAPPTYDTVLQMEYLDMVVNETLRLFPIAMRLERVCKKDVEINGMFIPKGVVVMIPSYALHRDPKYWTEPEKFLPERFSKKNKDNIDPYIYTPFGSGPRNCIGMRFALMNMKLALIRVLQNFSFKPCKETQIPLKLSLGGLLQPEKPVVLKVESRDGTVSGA
Procedure, shortened: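 P450-Glo CYP3A4 enzyme with proluciferin substrate was preincubated with DMSO-dissolved compounds for 10 min at room temperature. NADPH regeneration solution started a 1 h reaction. Detection reagent stopped it, and luminescence was read after 20 min.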

[11] = Counterscreen qHTS for small molecule stabilizers of the endoplasmic reticulum resident proteome: GLuc-NoTag assay (AID 1508627);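 further: SH-SY5Y cells given compound then 100 nM thapsigargin to empty ER calcium; series mostly up to about 76 µM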
Procedure, shortened: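 SH-SY5Y cells stably expressing constitutively secreted GLuc (no SERCaMP tag) were pre-incubated 5 h, treated with compound for 19 h, then 100 nM thapsigargin for 4 h at 37C; medium GLuc read by coelenterazine luminescence.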

Compound	Potency [1]	Potency [2]	Potency [3]	Potency [4]	Potency [5]	Potency [6]	Potency [7]	Potency [8]	Potency [9]	outcome [10]	outcome [11]
COc1cc2c(cc1OC)C(C(C(=O)N(CCc1ccc(OC)c(OC)c1OC)CCc1ccc(OC)c(OC)c1OC)c1ccccc1)=NCC2 (stereo unspecified)	inactive	inactive	inactive	inactive	12.3 µM (active)	4.36 µM (active)	–	–	–	–	–
CC1(C)O[C@@H]2C[C@H]3[C@@H]4C[C@H](F)C5=CC(=O)C=C[C@]5(C)[C@H]4[C@@H](O)C[C@]3(C)[C@]2(C(=O)CO)O1	inactive	inactive	inactive	–	inactive	–	inactive	inactive	16.6 nM (active)	–	–
Cc1cc(O)c(C(C)C)cc1Cl	inactive	inactive	inactive	inactive	12.3 µM (active)	21.9 µM (active)	inactive	inactive	inactive	–	–
Cc1c(C)n(CCN(C)C)c2ccc(C(=O)OCCN(C)C)cc12	inactive	inactive	inactive	–	inactive	inactive	inactive	–	–	–	–
CN(C)CC/C=C1/c2ccccc2COc2ccc(CC(=O)O)cc21	inactive	inactive	inactive	inactive	inactive	inactive	–	inactive	inactive	–	–
C[n+]1c2cc(N)ccc2cc2ccc(N)cc21 (tested in a mixture with another compound)	inactive	inactive	–	–	11 µM (active)	inactive	inactive	1.5 µM (active)	1190 nM (active)	–	–
CC(=O)O[C@]1(C(C)=O)CC[C@H]2[C@@H]3C[C@H](C)C4=CC(=O)CC[C@]4(C)[C@H]3CC[C@@]21C	inactive	inactive	inactive	–	inactive	3.09 µM (active)	inactive	25.8 µM (active)	–	inactive	–
CC(C)(Oc1ccc(Cl)cc1)C(=O)O	inactive	inactive	inactive	inactive	–	–	inactive	inactive	inactive	–	–
Cc1ccc(Nc2c(F)cccc2Cl)c(CC(=O)O)c1	inactive	inactive	inactive	inactive	–	–	–	–	inactive	–	–
c1ccc(OCc2ccc(CCCN3CCOCC3)cc2)cc1	inactive	inactive	inactive	–	6.92 µM (active)	inactive	inactive	–	–	–	–
CCC(C(=O)OCCN(CC)CC)c1ccccc1 (stereo unspecified)	inactive	inactive	inactive	–	3.09 µM (active)	inactive	inactive	inactive	inactive	–	–
CCOC(=O)/C=C(C)/C=C/C=C(C)/C=C/c1c(C)cc(OC)c(C)c1C	inactive	inactive	inactive	inactive	–	7.76 µM (active)	inactive	–	–	–	–
Cc1c2oc3c(C)ccc(C(=O)N[C@@H]4C(=O)N[C@H](C(C)C)C(=O)N5CCC[C@H]5C(=O)N(C)CC(=O)N(C)[C@@H](C(C)C)C(=O)O[C@@H]4C)c3nc-2c(C(=O)N[C@@H]2C(=O)N[C@H](C(C)C)C(=O)N3CCC[C@H]3C(=O)N(C)CC(=O)N(C)[C@@H](C(C)C)C(=O)O[C@@H]2C)c(N)c1=O (I: T[dV]P[Sar][NMeV] / II: T[dV]P[Sar][NMeV]; ester I:1-I:C, II:1-II:C; linker I:N-II:N via Actinocin(9to1))	inactive	inactive	inactive	–	inactive	inactive	inactive	inactive	inactive	–	–
O=C(O)CCCCC(=O)O	inactive	inactive	–	inactive	–	inactive	–	inactive	inactive	–	–
NC(CS)C(=O)O (stereo unspecified)	inactive	inactive	inactive	inactive	inactive	inactive	–	inactive	inactive	–	–
OC[C@H]1O[C@H](O[C@]2(CCl)O[C@H](CCl)[C@@H](O)[C@@H]2O)[C@H](O)[C@@H](O)[C@H]1Cl	inactive	inactive	inactive	–	inactive	inactive	–	inactive	inactive	–	–
CN(C)CCCOc1nn(Cc2ccccc2)c2ccccc12	inactive	inactive	inactive	–	–	–	inactive	9.44 µM (active) and 25.8 µM (active)	10.6 µM (active) and 14.5 µM (active)	–	–
C[C@H]1C[C@H]2[C@@H]3CCC4=CC(=O)C=C[C@]4(C)[C@@]3(Cl)[C@@H](O)C[C@]2(C)[C@@]1(O)C(=O)CO	inactive	inactive	inactive	inactive	15.5 µM (active)	17.4 µM (active)	inactive	–	4.7 nM (active)	–	–
Cc1ncc(CSSCc2cnc(C)c(O)c2CO)c(CO)c1O	inactive	inactive	inactive	–	7.76 µM (active)	6.17 µM (active)	inactive	inactive	inactive	–	–
CCCCCCc1ccc(O)cc1O	inactive	inactive	inactive	–	4.9 µM (active)	8.71 µM (active)	–	13.3 µM (active)	–	–	–
O=C(Nc1ccc(Oc2ccc(Cl)cc2)c(Cl)c1)c1cc(I)cc(I)c1O	inactive	inactive	–	–	19.5 µM (active)	inactive	–	inactive	inactive	–	inactive
C[C@H]1[C@H](NC(=O)/C(=N/OC(C)(C)C(=O)O)c2csc(N)n2)C(=O)N1S(=O)(=O)O (stereo in doubt)	inactive	inactive	inactive	inactive	inactive	inactive	–	inactive	inactive	–	–
Oc1ccc(Cl)cc1Sc1cc(Cl)ccc1O	31.6 µM (active)	inactive	–	–	12.3 µM (active)	12.3 µM (active)	inactive	18.8 µM (active)	–	–	–
